Growth data for seven compounds are collected here from PubChem BioAssay (NCI).

What all share (assay): NCI-60 one-dose screen, 48 h (100 = growth as untreated, 0 = no growth, -100 = all killed)
One experiment concerns NCI-H23 lung. As to conditions: 10 µM unless noted.
The test system of the next experiment is NCI-H226 lung. The note with it: 10 µM unless noted.
For a further experiment, the system named is NCI-H322M lung. As to conditions: 10 µM unless noted.
The next experiment relates to HOP-62 NSCLC. As to conditions: 10 µM unless noted.
For another experiment, the system named is NCI-H460 lung. The note with it: 10 µM unless noted.
The test system of another experiment is HOP-92 NSCLC. The note with it: 10 µM unless noted.
The next experiment has as its system NCI-H522 lung. The note with it: 10 µM unless noted.
The test system of a further experiment is A549/ATCC NSCLC. The note with it: 10 µM unless noted.
The subject of another experiment is 786-0 renal. As to conditions: 10 µM unless noted.
The test system of a further experiment is COLO 205 colon. The note with it: 10 µM unless noted.
Another experiment concerns DU-145 prostate. As to conditions: 10 µM unless noted.
Another experiment has as its system K-562 leukemia. The note with it: 10 µM unless noted.
The next experiment has as its system MALME-3M melanoma. As to conditions: 10 µM unless noted.
The subject of the next experiment is MDA-MB-231 breast. The note with it: 10 µM unless noted.
The subject of a further experiment is RXF 393 renal. As to conditions: 10 µM unless noted.
The test system of the next experiment is SF-268 CNS. The note with it: 10 µM unless noted.
A further experiment concerns SF-295 CNS. As to conditions: 10 µM unless noted.
A further experiment concerns SF-539 CNS. The note with it: 10 µM unless noted.
The next experiment concerns UACC-257 melanoma. As to conditions: 10 µM.
In a further experiment the test system is M14 melanoma. The note with it: 10 µM unless noted.

Compounds without any hit were thinned out: in the full panel of roughly 83,000, 20% have a hit.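 Step 1: grow cells in 96-well plates. Step 2: add test compound at a single concentration. Step 3: incubate 48 h. Step 4: record percent growth.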 Values without a mark were called inactive. The source made the active and inactive calls. The calls were made as follows: active = growth percent below 10; inactive = the rest.

With `C#C[C@]1(O)CC[C@H]2[C@@H]3CC=C4c5sc(Nc6ccncc6)nc5CC[C@]4(C)[C@H]3CC[C@@]21C`, the growth in the experiment with NCI-H23 lung was 2.43% (active); with NCI-H226 lung it was -4.76% (active); in the experiment with NCI-H322M lung it was 31.7%; in the experiment on HOP-62 NSCLC, -42.3% (active); in the experiment on NCI-H460 lung it was 4.53% (active); with HOP-92 NSCLC it was 4.3% (active). Further, the growth was -37% (active) with NCI-H522 lung; -14.7% (active) in the experiment on A549/ATCC NSCLC; -60.2% (active) with 786-0 renal; -46.9% (active) in the experiment on COLO 205 colon; 21% with DU-145 prostate; 2.23% (active) with K-562 leukemia. For the same compound, the growth was -71.1% (active) with MALME-3M melanoma; 21.7% in the experiment on MDA-MB-231 breast; -62.9% (active) in the experiment with RXF 393 renal; -15.9% (active) in the experiment on SF-268 CNS; -70.8% (active) in the experiment on SF-295 CNS; -61.1% (active) in the experiment on SF-539 CNS. The growth is -44.3% (active) with UACC-257 melanoma and -49.7% (active) in the experiment on M14 melanoma.

Regarding `O=C(Nc1cc(Cl)cc(Cl)c1)Nc1ccc2oc(=O)ccc2c1`, the growth with NCI-H23 lung is -6.33% (active); in the experiment on NCI-H226 lung, 32.7%; with NCI-H322M lung, 21.9%; in the experiment on HOP-62 NSCLC it was 40.5%; in the experiment on NCI-H460 lung, 1.17% (active); in the experiment with HOP-92 NSCLC, -26.6% (active). For the same compound, the growth was 6.05% (active) in the experiment with NCI-H522 lung; 16.2% with A549/ATCC NSCLC; 23.9% with 786-0 renal; -10.9% (active) in the experiment with COLO 205 colon; 17% with DU-145 prostate; 15.4% in the experiment with K-562 leukemia. In addition, the growth in the experiment with MALME-3M melanoma was 0.228% (active); in the experiment on MDA-MB-231 breast it was 24.6%; in the experiment with RXF 393 renal, 47.7%; in the experiment on SF-268 CNS, 24.8%; in the experiment on SF-295 CNS, 3.51% (active); in the experiment on SF-539 CNS, 22.5%. For the same compound, the values for the growth in the experiment on UACC-257 melanoma and in the experiment with M14 melanoma were 23.4% and 32.5%, respectively.

`CN1CCN(c2nc(-c3cnc4ccccc4n3)cc3ccccc23)CC1`: the growth with NCI-H23 lung was 90.9%; with NCI-H226 lung it was 99.9%; in the experiment with NCI-H322M lung, 96.7%; in the experiment on HOP-62 NSCLC, 95.9%; with NCI-H460 lung it was 41.3%; in the experiment with HOP-92 NSCLC, 17.3%. In addition, the growth with NCI-H522 lung was 86.9%; with A549/ATCC NSCLC, 75.9%; in the experiment on 786-0 renal, 56.4%; in the experiment on COLO 205 colon, -65.2% (active); in the experiment on DU-145 prostate, 77.1%; in the experiment on K-562 leukemia it was -52.1% (active). Besides, the growth in the experiment on MALME-3M melanoma is 69%; in the experiment on MDA-MB-231 breast, 71.4%; in the experiment on RXF 393 renal, 23.9%; in the experiment with SF-268 CNS, 71.1%; with SF-295 CNS, 89.9%; with SF-539 CNS, 80.1%. Moreover, the results for the growth in the experiment with UACC-257 melanoma and with M14 melanoma were 91% and -80% (active), respectively.

On to `O=C(C[n+]1ccnc2ccccc21)c1ccc(O)c(O)c1`, for which the growth in the experiment with NCI-H23 lung is 63.8%; with NCI-H226 lung it was 71.1%; with NCI-H322M lung it was 90.8%; with HOP-62 NSCLC it was 90.7%; in the experiment on NCI-H460 lung it was 70.9%; in the experiment with HOP-92 NSCLC it was 64.8%. In addition, the growth was -5% (active) in the experiment with NCI-H522 lung; 87.1% in the experiment on A549/ATCC NSCLC; 44.3% in the experiment on 786-0 renal; 30.8% in the experiment on COLO 205 colon; 47.3% in the experiment on DU-145 prostate; 16.6% with K-562 leukemia. The growth was 54.7% in the experiment with MALME-3M melanoma; 55.3% with MDA-MB-231 breast; 17% with RXF 393 renal; 85.7% in the experiment with SF-268 CNS; 87.5% with SF-295 CNS; 53.1% in the experiment on SF-539 CNS. For the same compound, the growth in the experiment with UACC-257 melanoma was 57.8%; in the experiment with M14 melanoma, 61.3%.

`CCNCc1c(-c2cccc(OC(F)(F)F)c2)[nH]c2ccc(N3CCCC3)cc2c1=O`: the growth in the experiment with NCI-H23 lung was 24.9%; with NCI-H226 lung, 37.1%; in the experiment on NCI-H322M lung, 30.3%; in the experiment with HOP-62 NSCLC, 29.2%; in the experiment on NCI-H460 lung, 8.9% (active); in the experiment on HOP-92 NSCLC, 43.4%. In addition, the growth in the experiment on NCI-H522 lung was 32.5%; in the experiment on A549/ATCC NSCLC it was 40.2%; in the experiment with 786-0 renal, 28.2%; in the experiment with COLO 205 colon it was 17.9%; in the experiment on DU-145 prostate, 15%; in the experiment with K-562 leukemia it was 6.77% (active). The growth was 39.5% in the experiment with MALME-3M melanoma; 20% with MDA-MB-231 breast; -9.04% (active) in the experiment on RXF 393 renal; 45.1% in the experiment on SF-268 CNS; 3.08% (active) with SF-295 CNS; 2.73% (active) in the experiment on SF-539 CNS. Also, the growth in the experiment with UACC-257 melanoma is 62.2%; in the experiment with M14 melanoma, -0.303% (active).

`COc1ccc(-c2nnc(SCc3ccc(O)c4ncccc34)o2)cc1`: the growth was 38.2% in the experiment with NCI-H23 lung; 63.7% in the experiment with NCI-H226 lung; 49.3% in the experiment with NCI-H322M lung; 32.2% in the experiment on HOP-62 NSCLC; 14.9% in the experiment on NCI-H460 lung; -2.2% (active) in the experiment on HOP-92 NSCLC. Further, the growth in the experiment on NCI-H522 lung was 27.2%; in the experiment with A549/ATCC NSCLC, 41.2%; in the experiment on 786-0 renal it was 38.2%; in the experiment with COLO 205 colon, 102%; with DU-145 prostate it was 32.7%; in the experiment with K-562 leukemia it was 16.3%. Besides, the growth in the experiment on MALME-3M melanoma was 50%; in the experiment with MDA-MB-231 breast, 52.1%; in the experiment on RXF 393 renal, 60.2%; with SF-268 CNS, 30.9%; with SF-295 CNS, 15.6%; with SF-539 CNS, 27.2%. In addition, the values for the growth in the experiment on UACC-257 melanoma and in the experiment with M14 melanoma were 28.3% and 31.4%, respectively.

In the case of `COc1ccc(Oc2ccc(C3CC(c4cc(OC)c(OC)c(OC)c4)=NN3C(C)=O)cc2)cc1` (stereo not given), the growth with NCI-H23 lung is 24.1%; in the experiment on NCI-H226 lung, 17.1%; in the experiment with NCI-H322M lung it was 46.9%; with HOP-62 NSCLC, 48.1%; in the experiment on NCI-H460 lung it was 23.8%; in the experiment with HOP-92 NSCLC, 12.2%. Further, the growth in the experiment with NCI-H522 lung was 20%; in the experiment with A549/ATCC NSCLC, 24.8%; in the experiment on 786-0 renal, 29.2%; in the experiment with COLO 205 colon it was 11.1%; with DU-145 prostate, 40.4%; with K-562 leukemia, 16.1%. Also, the growth was 33.6% with MALME-3M melanoma; 40.6% with MDA-MB-231 breast; 17% with RXF 393 renal; 38.6% in the experiment with SF-268 CNS; 22.5% in the experiment on SF-295 CNS; 46.5% in the experiment on SF-539 CNS. Further, the growth in the experiment with UACC-257 melanoma is 40.3%; in the experiment on M14 melanoma it was 27.6%.
